Results reported in PubChem BioAssay AID1159580 (chemical genetic matrix, 2015).
Several values for one entry are separate records, joined by “and”; a condition that tells them apart may be missing. Equal values may be shown once. About 2,000 (36%) of roughly 5,500 compounds were called active. Inconclusive results (about 18%) are left out. Rule as the data show it: active = normalized growth mostly below about 0.91 (no sharp cut-off); inconclusive = no clear call, values can overlap the other calls; inactive = mostly above about 0.92. The list shows a part of the results.

Experiment: chemical genetic growth profiling, strain panel (AID 1159580);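 also: tested at 20 µM; growth read once vehicle control cultures reached saturation at 30 °C; 1 = growth at the plate median or of vehicle wells; lower values mean less growth of the strain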
Details: S. cerevisiae deletion strains, growth OD

Measured: normalized growth

C#C[C@]1(OC(C)=O)CCC2C3CCC4=CC(=O)CC[C@@H]4C3CC[C@@]21C (some centres not stated)
inactive: locus YAL013W, strain DEP1, active compounds read low 0.97 | locus YAL021C, strain ccr4, active compounds read low 0.988 | locus YAL026C, strain drs2, active compounds read low 0.984 | locus YAL030W, strain snc1, active compounds read low 0.986 | locus YBL061C, strain skt5, active compounds read low 0.981 | locus YBR009C, strain hhf1, active compounds read low 0.991 | locus YBR021W, strain FUR4, active compounds read low 0.98 | locus YBR023C, strain chs3, active compounds read low 0.976 | locus YBR171W, strain sec66, active compounds read low 0.974 | locus YBR229C, strain ROT2, active compounds read low 0.953 | locus YBR231C, strain swc5, active compounds read low 1.01 | locus YBR279W, strain paf1, active compounds read low 0.977 | locus YCL011C, strain gbp2, active compounds read low 0.985 | locus YCL016C, strain dcc1, active compounds read low 0.974 | locus YCL029C, strain bik1, active compounds read low 0.96 | locus YCL069W, strain vba3, active compounds read low 0.973 | locus YCR088W, strain abp1, active compounds read low 0.99 | locus YDL005C, strain med2, active compounds read low 0.971 | locus YDL035C, strain GPR1, active compounds read low 0.972 | locus YDL040C, strain nat1, active compounds read low 0.985 | locus YDL074C, strain BRE1, active compounds read low 0.965 | locus YDL101C, strain DUN1, active compounds read low 0.97 | locus YDL134C, strain PPH21, active compounds read low 0.948 | locus YDL185W, strain tfp1, active compounds read low 0.976 | locus YDL192W, strain arf1, active compounds read low 0.961 | locus YDR001C, strain nth1, active compounds read low 0.999 | locus YDR069C, strain doa4, active compounds read low 0.969 | locus YDR101C, strain arx1, active compounds read low 0.977 | locus YDR137W, strain rgp1, active compounds read low 0.982 | locus YDR159W, strain sac3, active compounds read low 0.936 | locus YDR162C, strain NBP2, active compounds read low 0.961 | locus YDR195W, strain ref2 0.978 | locus YDR297W, strain sur2, active compounds read low 0.994 | locus YDR318W, strain mcm21, active compounds read low 0.941 | locus YDR334W, strain swr1, active compounds read low 1.02 | locus YDR335W, strain msn5, active compounds read low 0.978 | locus YDR388W, active compounds read low 0.966 | locus YDR392W, strain spt3, active compounds read low 0.828 | locus YDR502C, strain sam2, active compounds read low 0.949 | locus YEL003W, strain gim4, active compounds read low 1.01 | locus YEL037C, strain rad23, active compounds read low 1 | locus YEL061C, strain CIN8 (second series), active compounds read low 0.991 | locus YEL061C, strain CIN8, active compounds read low 0.978 | locus YER015W, strain faa2, active compounds read low 0.995 | locus YER016W, strain bim1, active compounds read low 0.988 | locus YER110C, active compounds read low 0.97 | locus YER111C, strain swi4, active compounds read low 0.985 | locus YER155C, strain BEM2 (second series), active compounds read low 0.975 | locus YER155C, strain BEM2, active compounds read low 0.971 | locus YER167W, strain BCK2, active compounds read low 0.974 | locus YFR010W, strain ubp6, active compounds read low 1 | locus YGL078C, strain dbp3, active compounds read low 0.989 | locus YGL086W, strain mad1, active compounds read low 0.957 | locus YGL167C, strain pmr1, active compounds read low 0.993 | locus YGL173C, strain kem1, active compounds read low 0.989 | locus YGL227W, strain vid30, active compounds read low 0.975 | locus YGL240W, strain doc1, active compounds read low 1 | locus YGL248W, strain PDE1, active compounds read low 0.967 | locus YGL253W, strain hxk2, active compounds read low 1.01 | locus YGR135W, strain pre9, active compounds read low 0.925 | locus YGR252W, strain gcn5, active compounds read low 1.07 | locus YHR013C, strain ard1, active compounds read low 0.955 | locus YHR027C, strain rpn1, active compounds read low 1.01 | locus YHR030C, strain SLT2, active compounds read low 0.975 and 0.933 | locus YHR079C, strain IRE1 (second series), active compounds read low 0.969 | locus YHR079C, strain IRE1, active compounds read low 0.92 | locus YHR094C, strain hxt1, active compounds read low 0.981 | locus YHR129C, strain ARP1, active compounds read low 0.974 | locus YHR142W, strain chs7, active compounds read low 1 | locus YHR200W, strain rpn10, active compounds read low 0.963 | locus YIL066C, strain RNR3, active compounds read low 0.965 | locus YIL073C, strain SPO22, active compounds read low 0.926 | locus YIL125W, strain kgd1, active compounds read low 0.971 | locus YIR030C, strain dcg1, active compounds read low 0.961 | locus YJL092W, strain hpr5, active compounds read low 1 | locus YJL095W, strain BCK1 (second series), active compounds read low 0.984 | locus YJL095W, strain BCK1, active compounds read low 0.926 and 0.95 | locus YJL115W, strain asf1, active compounds read low 0.982 | locus YJL129C, strain trk1, active compounds read low 0.975 | locus YJL134W, strain LCB3, active compounds read low 0.973 | locus YJL154C, strain vps35, active compounds read low 0.985 | locus YJL164C, strain tpk1, active compounds read low 0.99 | locus YJL166W, strain qcr8, active compounds read low 0.995 | locus YJL168C, strain set2, active compounds read low 0.97 | locus YJL187C, strain SWE1 (second series), active compounds read low 0.961 | locus YJR043C, strain POL32, active compounds read low 1.03 | locus YJR066W, strain TOR1, active compounds read low 0.903
